Compound activity (PubChem)
PAX8 inh HTS: inhibitors of PAX8 transcriptional activity in RMG-I cells | RMG-I TPO-luciferase reporter, SteadyGlo, 24 h | inhibition, % at 12.6 µM | 360,000 tested, 1.2% active | AID 652154;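 active = mean replicate inhibition at least 60% with every replicate also reaching 60%; inconclusive = only one of the two criteria is met; inactive = mean below 60% and not all replicates reaching 60%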;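 also: luciferase light reporting Pax8 driven TPO promoter activity; plate controls were median of neutral control wells for no effect and mitoxantrone controls for full effect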
MITF act: activators of MITF-driven TRPM1 promoter activity in SK-MEL-5 cells. 300,000 tested, 0.75% active. SK-MEL-5 TRPM1-promoter luciferase, 24 h; % of positive control, neutral wells = 0. activation, % at 12.5 µM;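 active = mean activation of at least 80% with every replicate also reaching 80%; inconclusive = mean reaches 80% but some replicate falls short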;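 also: 0% = neutral control wells and 100% = parthenolide positive control wells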
Wnt act: Wnt/beta-catenin pathway activation; Wnt/beta-catenin reporter cell assay, activator, plate reader; AID 743398; 300,000 tested, 1.2% active; activation, % at 9.35 µM; in the data active = activation above about 30%, passing the limit was not always enough; inconclusive = no clear call, values can overlap the other calls;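 also: 0% = neutral control wells and 100% = positive control wells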
EWS-Fli block: EWS/Fli transcriptional activity inhibition; 350,000 tested, 0.67% active; AID 651661; A673 NR0B1-luciferase reporter, viability-normalised; inhibition, % at 12.6 µM;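 active = mean inhibition of at least 50% after viability correction, with every replicate also passing that limit; inconclusive = mean reaches 50% but only one of two replicates passes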;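 also: firefly luciferase signal divided by Alamar Blue viability fluorescence both relative to DMSO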
TRPM1 prom inh: MITF TRPM1 promoter inhibition in SK-MEL-5 cells. SK-MEL-5 TRPM1 promoter luciferase, 24 h. inhibition, % at 12.5 µM. 330,000 tested, 0.83% active. AID 488899;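 active = mean inhibition across replicates of 60% or more, whatever share of single replicates reaches that level; inconclusive = some that reach 60%, reason not given; inactive = mean inhibition across replicates below 60%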
esBAF inh: inhibitors of esBAF chromatin remodeling in mouse ES cells; Bmi1-luciferase knock-in reporter, 24 h; 100% = twice the neutral-well signal; reporter increase, % at 12.5 µM; 350,000 tested, 2% active; AID 602393; in the data active = activation above about 40%; inconclusive = no clear call, values can overlap the other calls;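 also: 0% = median of the plate's neutral control wells and 100% = double that signal; a rise in the Bmi1 reporter signal indicates esBAF inhibition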
The depositor's hits bear a star; u = inconclusive; x = no result shown. Shown are actives, neighbours in structure and some others; about 4% of the full set was active somewhere.

SMILES	PAX8 inh HTS	MITF act	Wnt act	EWS-Fli block	TRPM1 prom inh	esBAF inh
CCCC(=O)OCCNc1cc(Sc2nccn2C)c2nonc2c1[N+](=O)[O-]	-12	-101	-19	x	101*	-4
COc1ccc(CN(C)C[C@@H]2Oc3ccc(NC(=O)Nc4c(C)noc4C)cc3C(=O)N([C@@H](C)CO)C[C@H]2C)cc1	-11	x	x	1	x	-1
COc1ccc(NC(=O)Nc2nc3ccccc3s2)cc1	-158	u	2	-115	-87	x
CN(C(=O)OC(C)(C)C)c1ccc(-c2nc3ccccc3s2)cc1	92*	-94	-20	88*	94*	-80
O=C(Nc1ccc2c(c1)[C@@H]1C[C@H](CC(=O)N3CCOCC3)O[C@H](CO)[C@@H]1O2)NC1CCCC1	-7	x	x	8	x	-4
CO[C@H]1CN(C)C(=O)c2cc(NC(=O)C3CC3)ccc2OC[C@H](C)N(C(=O)C2CCCCC2)C[C@@H]1C	-9	x	x	x	x	x
COc1ccc2[nH]c3c(NCCCOC(C)C)ncnc3c2c1	-107	5	31*	-66	-1	x
COC(=O)C(C)Oc1ccc2cc(-c3ccccc3)c(=O)oc2c1 (stereo not drawn)	3	13	1	x	-7	9
Cc1cccc(NC(=O)Nc2ccc(C#N)cc2)n1	-54	-18	3	-67	18	20
NC(=O)c1ccsc1NC(=O)c1cccs1	-86	27	23	-58	-27	47*
CCc1nnc(NC(=O)/C=C/c2cccs2)s1	-163	u	9	-53	-78	58*
CCNC(=O)Nc1ccc2c(c1)C(=O)N(C)[C@H]1CC[C@H](CC(=O)Nc3ccccc3OC)O[C@@H]1CO2	x	x	x	-12	x	x
O=C(N[C@@H]1CC[C@H](CCNS(=O)(=O)c2cccc(Cl)c2)O[C@H]1CO)c1ccccc1	1	x	x	0	x	2
O=C1NC(c2cccc3ccccc23)Nc2ccc(Cl)cc21 (stereo not drawn)	71*	x	-3	38	42	x
C[C@@H]1CN([C@H](C)CO)C(=O)Cc2cc(NS(=O)(=O)c3ccc(F)cc3)ccc2O[C@@H]1CN(C)S(=O)(=O)c1cn(C)cn1	-6	x	x	2	x	5
C[C@H](CO)N1C[C@H](C)[C@@H](CN(C)Cc2ccc(C(=O)Nc3ccccc3N)cc2)Oc2c(NS(=O)(=O)c3ccccc3)cccc2C1=O	6	x	x	-7	x	x
CCC/C=N/Nc1nc2ccccc2s1	-148	80	75*	-74	-67	x
Clc1ccccc1OCc1nc(-c2ccc(Br)o2)no1	-104	x	16	-90	x	54*
O=C(CSc1nnc(-c2ccc(O)cc2)o1)Nc1ccc2c(c1)OCCO2	x	50	x	x	-45	-10
COc1ccc(NC(=S)Nc2ccc3nccnc3c2)cc1	-40	88*	x	x	-77	65*
O=S(=O)(c1ccc(NC(=S)Nc2ccc3c(c2)OCO3)cc1)N1CCOCC1	-67	6	x	x	-3	45*
Cc1ccc(NCc2ccccc2O)cc1C	-64	52	11	-51	-46	68*
CCCSc1ccc(C(=O)Nc2ccc(F)cc2F)cn1	-13	u	8	-83	-82	46*
COc1cc(C(=O)NCCOc2ccccc2C)c(Br)c(OC)c1OC	6	6	-5	8	-2	x
O=[N+]([O-])c1ccc(C(O)CSC(=S)N2CCCCC2)cc1 (stereo not drawn)	-116	46	19	-35	-46	45*
SMILES	PAX8 inh HTS	MITF act	Wnt act	EWS-Fli block	TRPM1 prom inh	esBAF inh
COc1ccc(NCc2cc3cc(OC)ccc3[nH]c2=O)cc1	x	7	4	-11	-3	23
Cc1ccc2nc(/C=C/c3cccc(F)c3)ccc2c1	-196	56	71*	-5	-52	x
COc1ccc(SCCN2CC[C@@H](C)CCC2=O)cc1	-63	58	4	-55	-55	36
C[C@@H]1CN([C@@H](C)CO)C(=O)c2cccc(NS(=O)(=O)c3ccc(F)cc3)c2O[C@H]1CN(C)S(=O)(=O)c1cn(C)cn1	1	x	x	-22	x	-1
COC(=O)C1CCN(C(=O)/C=C/c2ccc(OC)cc2)CC1	-92	25	57*	x	-18	-6
COCC#Cc1ccc([C@@H]2[C@H]3CN(C(=O)c4cccnc4)CC(=O)N3[C@H]2CO)cc1	x	x	x	10	x	x
Cc1noc(C)c1S(=O)(=O)N(C)C[C@@H]1OCCCC[C@H](C)Oc2ccc(NC(=O)c3ccccc3)cc2C(=O)N([C@@H](C)CO)C[C@H]1C	6	x	x	3	x	5
Cc1nn(CCOc2ccccc2)c(=O)n1-c1ccccc1	-76	22	27	x	-20	43*
CCCN(CC(=O)Nc1ccccc1C)C(=O)CCl	61*	-62	-1	40	63*	-2
CN(C)c1ccc(/C=C(/C#N)C(=O)NCc2ccccc2)o1	-18	61	13	x	-60	48*
